Most compounds without a hit are left out; they make up all but 21% or so of the library.
AMA1 RON2 block – inhibitors of Plasmodium falciparum AMA1-RON2 interaction; AlphaScreen AMA1-biotinylated RON2 peptide binding; Potency, µM (doses to about 58.2 µM), for the others: top-dose activity change, negative = inhibition, actives largely listed as inhibitors; hit rate 0.2% among 360,000;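 also: potency is read from the fitted curve at half-maximal effect; 0% = vehicle wells and -100% = peptide control; nearly all actives have a fitted effect of over 45% in size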
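AMA1 (3D7) with his tag at 25 nM final met compounds first, then biotinylated RON2 peptide at 25 nM; detection used donor plus acceptor beads, 10 µg/mL apiece, read by AlphaScreen after 30 min at room temperature.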
CHX counter – counter-screen hit for Shiga toxin inhibitors, cycloheximide; hit rate 12% among 300,000; AID 2314; max response, %; cell reporter, cycloheximide protein synthesis inhibition counterscreen; in the data active = max response mostly above about 13%, no sharp cut-off; inactive = mostly below about 14%; also: read at 38.3 µM for the half of the compounds with a filed dose; 0% is about no effect
Shiga toxin inh – Shiga toxin inhibition | Vero cells, Shiga toxin protein synthesis inhibition reporter | inhibition, % at 38.7 µM | hit rate 9.2% among 290,000 | AID 2315; in the data active = inhibition mostly above about 28%, no sharp cut-off; inactive = mostly below about 43%; also: 0% is about no effect
HCV inhibitor – HCV inhibition. hit rate 3.4% among 340,000. Huh7.5.1 HCVcc-Cre infection, luciferase reporter, 44 h. Potency, µM (top dose mostly 41.8 µM), without a hit: at the top dose activity change, negative = inhibition, usual class: inhibitors; also: potency is read from the fitted curve at half-maximal effect; % is scaled to controls: 0 for no effect and ±100 for the full control effect
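Luciferase read-out (15 sec integration) after a 15 min room-temperature substrate step quantifies HCVcc-Cre infection. Cells, 1,000 per well, had compound added 4 h post-plating, then virus at ~0.5 moi, and were cultured 44 h.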
Pf growth 96h – P. falciparum growth inhibition at 96 hour, primary screen for plastid delayed-death inhibitors; P. falciparum luciferase reporter growth, 96 h; Potency, µM (series often up to 28.7 µM), inactives show at the highest dose activity change, negative = inhibition, most hits filed as inhibitors; hit rate 6.9% among 320,000; also: potency is read from the fitted curve at half-maximal effect; % is scaled to controls: 0 for no effect and ±100 for the full control effect
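Two parasite generations (96 h, 37 C, 5% CO2) of compound exposure in infected erythrocytes (0.05% parasitemia, 2% hematocrit). Luciferase-reporter P. falciparum; decreased luminescence indicates inhibited growth, aimed at apicoplast-acting delayed death.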
Pf growth 48h – P. falciparum growth inhibition at 48 hours (one generation); Potency, µM (doses to about 28.7 µM), for inactives: at the top dose activity change, negative = inhibition, usual class: inhibitors; P. falciparum luciferase growth in erythrocytes, 48 h; AID 504832; hit rate 5.9% among 310,000; also: potency is read from the fitted curve at half-maximal effect; % is scaled to controls: 0 for no effect and ±100 for the full control effect
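First compound was added to culture medium, then infected red cells at 0.1% parasitemia and 2% hematocrit (final). After incubation at 37 C under 5% CO2, luciferase detection reagent was dispensed and light output recorded.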
* hit, by the source's call; i = inactive; ? = inconclusive; . = no result shown; ! = a repeat was not active; [ ] = another dose, or the depositor's remark. Unless noted, calls follow the shape of the dose curve; as a rule, active = well fitted curve in the direction sought with a large enough effect; inconclusive = small, poorly fitted or top-dose-only effect, or another doubt; inactive = no such curve, though single readings can be large; an effect the other way counts as inactive or inconclusive.

SMILES	AMA1 RON2 block	CHX counter	Shiga toxin inh	HCV inhibitor	Pf growth 96h	Pf growth 48h
CCOC(=O)c1sc(N(Cc2ccccc2)C(=O)COC(=O)c2ccccc2O)nc1C	9.1%	18.7*	32.4*	-0.4%	31.9%	39.0%
COC(C)(C)CCCC(C)C/C=C/C(C)=C/C(=O)OC(C)C (configuration not stated)	1.5%	.	.	-7.8%	15.1µM*!	?
CCOC(=O)c1ccc(-c2cc(C)no2)[nH]1	10.7%	9.9	41.9*	-13.3%	62.6%	64.7%
C=CCC[C@@H](Cc1ccc(F)cc1)C(=O)OC[C@H](C)NC(=O)[C@@H](CC=C)CC(=O)N[C@@H](CO)Cc1ccccc1	26.5%	.	.	-20.7%	.	.
Cc1ccc(CN2C(=NC(=O)CCC(=O)O)SC3CS(=O)(=O)CC32)cc1 (configuration not stated)	17.4%	-1.7	-13.6	8.8%	5.4%	-9.2%
Cc1ccn2cc(-c3cccc(NS(C)(=O)=O)c3)nc2c1	8.0%	59.6*	59.0*	-22.3%	37.9%	141.6%
CC(=O)c1cc(O)c2ccccc2c1O	-6.8%	30.5*	65.8*	3.9%	?	?
CCN(C(=O)c1ccc(S(=O)(=O)N2CCCCC2)cc1)C1CCS(=O)(=O)C1 (configuration not stated)	-5.5%	.	.	-0.6%[8.37 µM]	-2.1%	-4.6%
Cc1nc2ccccn2c1C(=O)CSc1cccc(Cl)c1	17.4%	12.3	38.0	?	?	?
COc1cccc(C(C)=C2SC(=S)NC2=O)c1	31.8%	.	.	18.7%	.	.
Cc1ccc2nc(NCCN)c3ncc(C)n3c2c1	.	-5.9	-9.1	.	.	.
O=C(Nc1nccs1)c1ccc(COc2ccc(F)cc2)o1	49.0%	32.3*	52.0	?	-9.4%	54.5%
Cc1ccc(O)c(-c2cc(C(F)(F)C(F)F)[nH]n2)c1	18.7%	18.6*	47.0	?	9.28µM*	9.28µM*
COc1ccc(NC(=O)NC23CC4(C)CC(C)(CC(C)(C4)C2)C3)cc1OC	-10.8%	-3.2	-16.0	?	?	2.62µM*
O=C1c2cccc(OCC(=O)N3CCCc4ccccc43)c2CCN1Cc1cccnc1	-2.6%	8.9	1.3	?	?	?
CC(=O)C1C(=O)c2c(cccc2[N+](=O)[O-])C1=Nc1cccc(Cl)c1 (configuration not stated)	-16.1%	14.3	16.4	?	?	1.47µM*
O=C(NCCCN1CCCC1=O)c1cccc(C(F)(F)F)c1	3.4%	-1.4	-0.9	6.9%	8.28µM*	3.2%
Cc1ccc(S(=O)(=O)c2nc(S(C)(=O)=O)sc2N2CCC(C)CC2)cc1	-15.8%	-3.2	12.8	7.0%	?	?
COc1ccc(OCCN2CCC(C(=O)NC(c3ccsc3)c3ccccc3C)CC2)cc1 (configuration not stated)	-7.6%	.	.	.	.	.
CCOC(=O)C1(Cc2cccc(Cl)c2)CCCN(C(=O)c2cccnc2)C1 (configuration not stated)	-15.5%	-1.0	36.7	11.7%	4.65µM*	16.3%
COC(=O)C(CC(=O)c1ccc(Br)cc1)n1ccnc1 (configuration not stated)	.	1.0	-1.2	1.26µM*	-30.0%	?
COc1cc(C(=O)NCC(=O)NCC(c2ccco2)N2CCCCC2)cc(OC)c1OC (configuration not stated)	6.4%	.	.	0.4%	3.29µM*	?
NC1=NC[C@H](Cc2ccc(O)cc2)N1CCCCC1CCCCC1	-3.9%	-6.9	1.6	3.8%[8.37 µM]	2.08µM*	2.08µM*
COc1cccc(OCC(=O)N2CCCc3ccccc32)c1	1.7%	36.8*	26.4	-0.3%	7.3%	17.8%
COc1cc(C#N)c(NC(=S)N2CCN(C(=O)c3ccco3)CC2)cc1OC	79.4%	.	.	.	.	.
COc1ccc([C@H]2C(C(=O)O)=C[C@@H](C(C)(C)C)N2S(=O)(=O)c2ccccc2)cc1	6.8%	.	.	0.2%	.	.
CCCCCCCCN1C(=O)[C@H](CC(=O)N2CCOCC2)C[C@@]2(C(=O)OCC)CCCC=C12	-3.4%	.	.	.	.	.
COC(=O)C1=C(c2ccc(OC(F)(F)F)cc2)C[C@@H]2CC[C@H]1N2C(=O)NCCOc1ccccc1Cl	-6.6%	.	.	?	?	10.4µM*
O=[N+]([O-])c1cccc(C(=Nc2cccc(Cl)c2)NO)c1	-5.3%	-3.0	-5.6	5.4%	6.1%	11.9%
COc1ccc(OC)c(NC(=S)NC(=O)c2ccc(Br)o2)c1	2.0%	0.5	-29.4	-7.4%	20.3%	20.1%
